From PubChem BioAssay
Hits are enriched below; roughly 21% of the tested compounds scored in any of these assays.
Pf growth 48h: Primary qHTS for delayed death inhibitors of the malarial parasite plastid, 48 hour incubation; P. falciparum luciferase growth in erythrocytes, 48 h; Potency, µM (titrated, usually from 28.7 µM), most hits filed as inhibitors; 5.9% of 310,000 active
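First compound was added to culture medium, then infected red cells at 0.1% parasitemia and 2% hematocrit (final). After incubation at 37 C under 5% CO2, luciferase detection reagent was dispensed and light output recorded.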
HCV inhibitor: qHTS Assay for Inhibitors of Hepatitis C Virus (HCV) | Potency, µM (highest dose often 41.8 µM), actives largely listed as inhibitors | Huh7.5.1 HCVcc-Cre infection, luciferase reporter, 44 h | 3.4% of 340,000 active
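Whole-lifecycle infectious HCVcc-Cre system; cells 1,000/well, compound then virus (~0.5 moi) added 4 h after plating, 44 h culture. Luciferase read 15 sec following 15 min substrate incubation, room temp.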
CHX counter: Cycloheximide Counterscreen for Small Molecule Inhibitors of Shiga Toxin | max response, % | AID 2314, 2010 | cell reporter, cycloheximide protein synthesis inhibition counterscreen | 12% of 300,000 active; in the data active = max response mostly above about 13%, no sharp cut-off; inactive = mostly below about 14%; also: read at 38.3 µM for the half of the compounds with a filed dose
Pf growth 96h: Primary qHTS for delayed death inhibitors of the malarial parasite plastid, 96 hour incubation. 6.9% of 320,000 active. Potency, µM (titrated, usually from 28.7 µM), hits mostly inhibitors. P. falciparum luciferase reporter growth, 96 h
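Cell-based qHTS: luciferase-tagged P. falciparum in erythrocytes (2% hematocrit, 0.05% parasitemia final) incubated with compounds for 96 hours, 37 C, 5% CO2; luciferase detection reagent then added and luminescence measured.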
Shiga toxin inh: A qHTS for Small Molecule Inhibitors of Shiga Toxin | Vero cells, Shiga toxin protein synthesis inhibition reporter | inhibition, % at 38.7 µM | 9.2% of 290,000 active | AID 2315, 2010; in the data active = inhibition mostly above about 28%, no sharp cut-off; inactive = mostly below about 43%
AMA1 RON2 block: qHTS for Inhibitors of AMA1-RON; Towards Development of Antimalarial Drug Lead: Primary Screen; Plasmodium falciparum AMA1 (3D7) - RON2 peptide interaction; Potency, µM (doses to about 58.2 µM), usual class: inhibitors; 0.2% of 360,000 active; AlphaScreen AMA1-biotinylated RON2 peptide binding; AID 720542, 2013; also: nearly all actives have a fitted effect of over 45% in size
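AMA1 (3D7) with his tag at 25 nM final met compounds first, then biotinylated RON2 peptide at 25 nM; detection used donor plus acceptor beads, 10 µg/mL apiece, read by AlphaScreen after 30 min at room temperature.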
Each line names hits and unclear results; the compound was inactive in the other large screens. Unless noted, calls follow the shape of the dose curve; as a rule, active = well fitted curve in the direction sought with a large enough effect; inconclusive = small, poorly fitted or top-dose-only effect, or another doubt; inactive = no such curve, though single readings can be large; an effect the other way counts as inactive or inconclusive.

CC(=O)Nc1ccc(NC(=O)[C@H](C)NC(=O)c2ccco2)cc1	none
COc1ccc(CC(=O)Oc2ccc(F)c(F)c2)cc1S(=O)(=O)N1CCOCC1	none (no result: CHX counter, Shiga toxin inh)
CCCCCCCCCCCCCCCC(=O)OC[C@H](O)[C@H]1OC[C@@H](O)[C@@H]1O	none (no result: HCV inhibitor, CHX counter, Shiga toxin inh, AMA1 RON2 block)
NNC(=O)c1ccc2[nH]c3c(c2c1)CCCC3	none
COc1cc(-c2nnc(COC(=O)C3c4ccccc4Oc4ccccc43)o2)cc(OC)c1OC	none (no result: Pf growth 96h)
COc1ccc(Cn2c3nc4ccccc4nc3c3c(=O)n(Cc4ccco4)cnc32)cc1	Pf growth 48h 9.3µM, HCV inhibitor inconclusive (no result: AMA1 RON2 block)
CN(c1ccccc1)S(=O)(=O)c1cccc(NC(=O)CN2C(=O)NC3(CCCC3)C2=O)c1	HCV inhibitor 2.8µM, Pf growth 96h inconclusive (no result: CHX counter, Shiga toxin inh)
C=CCn1c2ccccc2c(=O)c2cc(C#Cc3ccccn3)ccc21	Pf growth 48h inconclusive, HCV inhibitor 12.6µM, Pf growth 96h 2.08µM (no result: CHX counter, Shiga toxin inh)
c1ccc(Nc2nc(-c3cccs3)cs2)nc1	CHX counter 33, Pf growth 96h inconclusive, Shiga toxin inh 88
COc1cccc(/C=C/C(=O)c2ccc[nH]2)c1	CHX counter 54.6, Shiga toxin inh 90.7 (no result: Pf growth 48h)
Cc1ccc(C(=O)N2CCN(c3ccc(NC(=O)COc4ccccc4C)cc3)CC2)cc1	Pf growth 48h 8.3µM, HCV inhibitor 11µM, Pf growth 96h inconclusive
Cc1ccc(OCc2cnc(Cl)s2)c(C)c1	CHX counter 36, Shiga toxin inh 146
CCOC(=O)c1ccc(NC2OC(=O)c3ccccc32)cc1 (stereo not drawn)	CHX counter 15 (no result: Pf growth 96h)
COC(=O)Cn1ncc2c3ccccc3n(Cc3ccccc3)c2c1=O	Pf growth 48h inconclusive, Pf growth 96h 5.2µM
c1ccc(OCCCCN2CCCCC2)cc1	none
O=[N+]([O-])c1ccc(Nc2ccc(F)cc2)nc1	CHX counter 15.3, Shiga toxin inh 31.8
CCN(c1ccccc1)S(=O)(=O)c1cccc(C(=O)NCc2ccncc2)c1	HCV inhibitor inconclusive (no result: CHX counter, Shiga toxin inh)
O=C(CCS(=O)(=O)c1ccccc1)NNC(=O)CSc1ccccc1F	none (no result: Pf growth 48h, CHX counter, Pf growth 96h, Shiga toxin inh)
COc1cccc(N(C(=O)c2snc(C(N)=O)c2N)C(C(=O)NCC2CCCO2)c2ccc3ncccc3c2)c1 (stereo not drawn)	Pf growth 48h inconclusive
CCCc1cc(=O)oc2cc(OCC(=O)N3CCN(C(=O)C4COc5ccccc5O4)CC3)ccc12 (stereo not drawn)	Pf growth 48h inconclusive, HCV inhibitor inconclusive, Pf growth 96h 12µM
O=C1NCCN(Cc2ccoc2)C1CC(=O)N(Cc1ccccc1)CC1CCC1 (stereo not drawn)	CHX counter 13, Pf growth 96h inconclusive
CCOc1ccc2nc(NC(=O)CSc3nc4c(c(=O)n(C)c(=O)n4C)n3C(C)C)sc2c1	HCV inhibitor inconclusive, Pf growth 96h 12µM
CC(C)Oc1cc(F)ccc1-c1cc(C(=O)NCc2cccnc2)[nH]n1	none (no result: Pf growth 48h, HCV inhibitor, CHX counter, Pf growth 96h, Shiga toxin inh)
CCCc1nc2sc3c(c2c(=O)n1NC(=O)c1ccco1)CC(C)(C)OC3	none
N#C/C(=N\Nc1ccc(S(=O)(=O)N2CCOCC2)cc1)C(N)=S	Pf growth 48h 15µM, Pf growth 96h inconclusive
Cc1ccc(CN2CCNC(=O)C2CC(=O)N(C)C2CCCCC2)cc1 (stereo not drawn)	Pf growth 48h inconclusive
Cc1c(Cl)c([N+](=O)[O-])nn1Cc1ccc(C(=O)N/N=C\c2cccc(Br)c2)o1	Pf growth 48h 9.3µM, HCV inhibitor inconclusive, Pf growth 96h inconclusive
CC(=O)c1ccc(NC(=O)C2C3C=CC(O3)C2C(=O)O)cc1 (stereo not drawn)	none
COCCn1c(SCC(=O)Nc2ccccc2OC)nc2ccccc2c1=O	HCV inhibitor inconclusive
OC(c1ccc(F)cc1)c1nc(-c2cccs2)cs1 (stereo not drawn)	none (no result: Pf growth 48h, HCV inhibitor, CHX counter, Pf growth 96h, Shiga toxin inh)
COc1cc(CNc2nccn3ccnc23)cc(OC)c1	none (no result: Pf growth 48h, HCV inhibitor, CHX counter, Pf growth 96h, Shiga toxin inh)
Cc1cc2c3c(c1)C1(C(=O)N3C(C)(C)CC2C)C(C#N)=C(N)OC2=C1C(=O)CC(C)(C)C2 (stereo not drawn)	Pf growth 48h 12µM, Pf growth 96h inconclusive
O=C(COc1cccc(Cl)c1)Nc1ccc(N2CCOCC2)cc1	none (no result: Pf growth 48h)
COCC(=O)N1C[C@H](C)[C@H](OC)CN(C)C(=O)c2cc(NC(=O)Nc3cccc(F)c3)ccc2OC[C@@H]1C	none (no result: Pf growth 48h, HCV inhibitor, CHX counter, Pf growth 96h, Shiga toxin inh)
CCOC(=O)Nc1c(C)n(C)n(-c2ccccc2)c1=O	none (no result: Pf growth 96h)
Cc1ccc(NC(=O)c2[nH]cnc2C(=O)NN)cc1	CHX counter 25.7, Shiga toxin inh 71.2
CC1=NNC(=O)C1C(c1ccccc1)C1C(=O)NN=C1C (stereo not drawn)	Pf growth 48h inconclusive (no result: HCV inhibitor, AMA1 RON2 block)
O=C(O)c1cc(-c2c[nH]c3ccccc23)nc2cc3ccccc3cc12	CHX counter 36, Shiga toxin inh 67 (no result: HCV inhibitor, AMA1 RON2 block)
COc1ccc(-c2cnc(SCC(=O)Nc3cc(C)on3)n2Cc2ccco2)cc1	Pf growth 48h inconclusive (no result: Pf growth 96h)
CCOc1ccc(C(=O)NCC2CCCO2)cc1 (stereo not drawn)	CHX counter 38, Shiga toxin inh 117 (no result: Pf growth 96h)
COc1ccc(NC(=O)N[C@H]2C=C[C@@H](CC(=O)NC3CCC3)O[C@@H]2CO)cc1	none (no result: Pf growth 48h, HCV inhibitor, CHX counter, Pf growth 96h, Shiga toxin inh)
COc1ccccc1NC(=O)CSC1=NC(=O)C(NC(C)=O)C(=O)N1 (stereo not drawn)	Pf growth 96h 0.83µM
CCN(CC)S(=O)(=O)c1ccc2[nH]cc(C(=O)NCCC3=CCCCC3)c(=O)c2c1	Pf growth 48h 8.3µM, HCV inhibitor 11µM
CN(CCCS(=O)(=O)[O-])c1ccc(/C=C/c2ccc3ccccc3[n+]2C)cc1	Pf growth 96h inconclusive
Cc1cccc(NC(=O)c2snc3c(=O)[nH]cnc23)c1	Pf growth 96h 6.6µM (no result: HCV inhibitor, AMA1 RON2 block)
Cc1ccc(S(=O)(=O)N(C)C[C@@H]2Oc3ccc(NC(=O)CCC(F)(F)F)cc3CC(=O)N([C@@H](C)CO)C[C@@H]2C)cc1	HCV inhibitor inconclusive (no result: Pf growth 48h, CHX counter, Pf growth 96h, Shiga toxin inh)
Cc1noc(C)c1C(=O)OCC(=O)c1ccc[nH]1	none (no result: Pf growth 48h)
CN(Cc1ccc(Cl)cc1)C(=O)c1ccc2ccccc2n1	none
Cc1nc2scc(-c3cccs3)c2c(=O)o1	none
